Compound activity as filed in PubChem.
CCHFV vOTU inh: CCHFV vOTU protease inhibition. actives 0.55% (n = 370,000). inhibition, % at 11.5 µM. AID 651958. Pep-AMC fluorescence
GDH-TPI counter-1: counter-screen for M. tuberculosis FBA inhibitors: GDH-TPI coupled enzymes; AID 588335; GDH-TPI coupled enzyme counterscreen, NADH absorbance; actives 1.2% (n = 360,000); inhibition, % at 4.8 µM
Mtb FBA inh: inhibitors of M. tuberculosis fructose-bisphosphate aldolase. purified M. tuberculosis FBA, fluorescence read-out. inhibition, % at 1 µM. actives 2.3% (n = 360,000). AID 588726; in the data active = inhibition above about 27%
Target sequence (P9WQA3 whole entry, looked up): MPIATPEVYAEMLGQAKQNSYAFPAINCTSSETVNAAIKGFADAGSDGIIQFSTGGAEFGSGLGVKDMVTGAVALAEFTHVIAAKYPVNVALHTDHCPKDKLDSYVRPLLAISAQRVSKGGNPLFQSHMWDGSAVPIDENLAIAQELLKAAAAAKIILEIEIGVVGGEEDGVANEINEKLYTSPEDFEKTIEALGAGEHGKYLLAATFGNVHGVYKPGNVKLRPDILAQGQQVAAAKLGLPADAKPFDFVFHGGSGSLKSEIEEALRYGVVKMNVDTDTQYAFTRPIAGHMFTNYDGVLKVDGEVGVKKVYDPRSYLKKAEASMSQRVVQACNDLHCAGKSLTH
BH1578 lux ind: induces V. cholerae light production without autoinducers. V. cholerae BH1578 lux reporter, luminescence, 6 h. activation, % at 18.7 µM. actives 0.16% (n = 350,000); in the data active = activation mostly above about 9.7%, no sharp cut-off
Mtb FBA confirm: confirmation of M. tuberculosis fructose-bisphosphate aldolase inhibitors; shares compounds with Mtb FBA inh; purified M. tuberculosis FBA, fluorescence read-out; inhibition, % at 1 µM; actives 78% (n = 5,600); AID 651616; in the data active = inhibition above about 27%
GDH-TPI counter-2: counter-screen for M. tuberculosis FBA inhibitors: GDH-TPI coupled enzyme inhibition; shares compounds with Mtb FBA inh; GDH-TPI coupled enzyme counterscreen, fluorescence; inhibition, % at 1 µM; actives 81% (n = 5,600); AID 652141; in the data active = inhibition above about 10%
Each line names hits and unclear results; the compound was inactive in the other large screens (follow-up assays come after a bar, where shown). The list is not random: actives were taken first. Their share in the collection is about 3.9%. Rule as the data show it, unless noted: active = inhibition above about 30%; inactive = the rest.

Cc1ccc(NC(=O)CCOc2ccccc2C)cc1F	none
CCSc1nc2c(c(=O)[nH]1)C(c1ccc(C)cc1)C1=C(CCCC1=O)N2 (stereo not given)	Mtb FBA inh 29 | Mtb FBA confirm 148 | GDH-TPI counter-2 126
O=C(OCC(=O)N1CCCC1)c1c(Cl)cccc1Cl	none
CC12CN3CC(C)(CN(C1)C3c1ccc(Br)cc1)C2 (stereo not given)	none
c1ccc(-c2cnc(-c3cccnc3)o2)cc1	Mtb FBA inh 92.7 | Mtb FBA confirm 191.7 | GDH-TPI counter-2 155.1
Cc1[nH]c2c(ccc3cccnc32)c1C	none
Nc1ccccc1C(=O)NCc1ccco1	Mtb FBA inh 52 | Mtb FBA confirm 83 | GDH-TPI counter-2 59
CN1CCN(CCCNC(=O)c2cc3c(-c4ccc(Cl)cc4)nn(C)c3s2)CC1	Mtb FBA inh 28 | Mtb FBA confirm 62 | GDH-TPI counter-2 57
N#Cc1nc(Cc2cccc3ccccc23)oc1NCCN1CCOCC1	none
CCCCn1c(N)c(N(CCC(C)C)C(=O)C2CCCN(C(=O)c3ccc(Cl)cc3)C2)c(=O)[nH]c1=O (stereo not given)	none
COc1ccccc1OC(C)C(=O)Nc1nc(-c2ccc(S(=O)(=O)N3CCOCC3)cc2)cs1 (stereo not given)	none
Cc1ccc(-n2c(N)c(C(=O)Nc3c(C)n(C)n(-c4ccccc4)c3=O)c3nc4ccccc4nc32)cc1	none
CCC(=O)NCCNc1nc2cc(C)c(C)cc2cc1C#N	Mtb FBA inh 53 | Mtb FBA confirm inactive | GDH-TPI counter-2 inactive
CCCc1cc(=O)[nH]c(SCC(=O)Nc2ccc(Br)cc2Br)n1	none
CCOC(=O)NN1C(=O)c2ccccc2NC1c1ccccn1 (stereo not given)	Mtb FBA inh 30 | Mtb FBA confirm 105 | GDH-TPI counter-2 77
CC1CC(C)CN(C(=O)C2CCN(S(=O)(=O)c3cccs3)CC2)C1 (stereo not given)	none
Cc1nc2oc3c(NCC4CCCO4)ncnc3c2c2c1COC(C)(C)C2 (stereo not given)	Mtb FBA inh 102 | Mtb FBA confirm active | GDH-TPI counter-2 185
Cc1cc(OCC(=O)N2C[C@H]3C[C@@H](C2)c2cccc(=O)n2C3)c2c(C)cc(=O)oc2c1	Mtb FBA inh 34.1 | Mtb FBA confirm active | GDH-TPI counter-2 active
Cc1noc(C)c1NC(=O)N(C)C[C@H]1Oc2c(NC(=O)Nc3ccc4c(c3)OCO4)cccc2C(=O)N([C@H](C)CO)C[C@@H]1C	none
Cc1cc(NC(=O)COC(=O)C2CCC2)no1	none
O=C1N=C(c2ccccc2)C(c2ccccc2)N1 (stereo not given)	Mtb FBA inh 90.8 | Mtb FBA confirm inactive | GDH-TPI counter-2 inactive
NS(=O)(=O)c1cccc(NC(=O)CSc2nc3nc(-c4cccs4)cc(C(F)(F)F)c3c(=O)[nH]2)c1	Mtb FBA inh 33 | Mtb FBA confirm 173 | GDH-TPI counter-2 119
Cc1ccc2cc(C#N)c(NCCNC(=O)C3CC3)nc2c1C	Mtb FBA inh 32 | Mtb FBA confirm 133 | GDH-TPI counter-2 111
CCC(C)NC(=O)c1cc2c(=O)n(CC)c3ccccc3c2s1 (stereo not given)	Mtb FBA inh 48 | Mtb FBA confirm 100 | GDH-TPI counter-2 92
COc1cc(/C=N/NC(=O)Cc2c[nH]c3ccccc23)cc(OC)c1OC	none
CCN(CC)c1ccc2c(C)c(CN3CCOCC3)c(=O)oc2c1	Mtb FBA inh 88 (no result: CCHFV vOTU inh) | Mtb FBA confirm inactive | GDH-TPI counter-2 inactive
CC1CCC(C(C)C)C2=C1C(C#N)(C#N)C(C#N)(C#N)C(c1ccccc1)N2 (stereo not given)	none
Cn1c(-c2ccccc2O)cc2ccccc21	Mtb FBA inh 31.7 | Mtb FBA confirm 139.8 | GDH-TPI counter-2 118.6
CN(C)C1(CNCC(O)c2ccccc2)CCCCC1 (stereo not given)	Mtb FBA inh 30.0 | Mtb FBA confirm 120.7 | GDH-TPI counter-2 106.3
Cc1ccc(CNc2oc(C)nc2C#N)cc1	none
O=C(CSc1nccn1-c1ccccc1)NCc1ccc(F)cc1	none
COc1ccccc1[C@H]1C(c2cccc(C)c2)=NN(c2ccccc2)[C@@H]1CO	Mtb FBA inh 44 | Mtb FBA confirm 108 | GDH-TPI counter-2 114
CC(C)C1OC2(C)OC(=N)C1(C#N)C(C#N)(C#N)C2c1ccccc1 (stereo not given)	Mtb FBA inh 50 | Mtb FBA confirm 94 | GDH-TPI counter-2 82
COc1ccc(S(=O)(=O)NCC2CCCO2)cc1NC(=O)c1ccccc1 (stereo not given)	none
N#Cc1c(Cl)nc(Cl)c2c1CCN(Cc1ccccc1)C2	Mtb FBA inh 92.6 | Mtb FBA confirm active | GDH-TPI counter-2 active
NC(=O)CC(NC(=O)Cc1cccc2ccccc12)c1ccc(NCCc2cccc(F)c2)c([N+](=O)[O-])c1 (stereo not given)	none
